# Data taken from paper PMC7862700, “An all-to-all approach to the identification of sequence-specific readers for epigenetic DNA modifications on cytosine”.
# Assays:
# Experiment in all cases: DAPPL (digital affinity profiling via proximity ligation, sequencing); 10 mM Tris-HCl pH 7.5, 50 mM NaCl, 1 mM DTT, 4% glycerol, room temperature, 30 min; GST-TFs on glutathione beads, 16-mer random dsDNA library, 0.1% formaldehyde crosslink after washing; high values mean tight binding
# Settings in all cases: protein: recombinant; tags: N-terminal GST; dsDNA, one strand shown
# FLI1 = target: T1, FLI1 (Homo sapiens, UniProt Q01543 1-452)
# T1 sequence: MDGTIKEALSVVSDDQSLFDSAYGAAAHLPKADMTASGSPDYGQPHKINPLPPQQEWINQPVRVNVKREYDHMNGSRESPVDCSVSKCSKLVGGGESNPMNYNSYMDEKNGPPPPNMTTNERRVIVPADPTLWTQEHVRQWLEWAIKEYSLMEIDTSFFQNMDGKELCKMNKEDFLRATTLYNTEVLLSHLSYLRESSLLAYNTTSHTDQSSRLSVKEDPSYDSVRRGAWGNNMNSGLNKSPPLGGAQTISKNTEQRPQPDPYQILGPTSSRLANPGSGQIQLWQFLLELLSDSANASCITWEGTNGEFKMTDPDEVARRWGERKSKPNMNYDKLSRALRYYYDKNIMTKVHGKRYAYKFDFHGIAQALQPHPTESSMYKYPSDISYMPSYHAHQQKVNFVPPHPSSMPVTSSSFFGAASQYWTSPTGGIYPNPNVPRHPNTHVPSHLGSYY
# Procedure, shortened: (§1)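 Human transcription factors were made in yeast as GST fusions, captured on glutathione beads and barcoded with DNA. With a tag-only sample included, the pool was incubated with 200 nmole of a random double-stranded 16-mer DNA library in Tris/NaCl/DTT/glycerol buffer at room temperature for 30 min, then crosslinked with 0.1% formaldehyde after washing, ligated by proximity, amplified and sequenced. For binding signal, each hexamer's read frequency for a factor is divided by its frequency for the tag-only sample.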
# ELK1 = target: T2, ELK1 (Homo sapiens, UniProt P19419 1-428)
# T2 sequence: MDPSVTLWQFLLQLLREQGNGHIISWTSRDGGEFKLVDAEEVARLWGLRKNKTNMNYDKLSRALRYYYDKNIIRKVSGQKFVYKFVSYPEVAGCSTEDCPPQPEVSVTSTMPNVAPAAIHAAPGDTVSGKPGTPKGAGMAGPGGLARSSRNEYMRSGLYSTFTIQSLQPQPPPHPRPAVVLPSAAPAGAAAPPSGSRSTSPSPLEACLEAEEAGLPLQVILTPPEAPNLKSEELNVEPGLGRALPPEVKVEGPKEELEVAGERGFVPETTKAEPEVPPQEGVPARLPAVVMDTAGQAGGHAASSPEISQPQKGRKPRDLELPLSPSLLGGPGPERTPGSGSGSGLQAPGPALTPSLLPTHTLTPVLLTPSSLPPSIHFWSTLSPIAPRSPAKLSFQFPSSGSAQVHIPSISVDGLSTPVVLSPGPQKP
# Procedure, shortened: as §1
# GABPA = target: T3, GABPA (Homo sapiens, UniProt Q06546 1-454)
# T3 sequence: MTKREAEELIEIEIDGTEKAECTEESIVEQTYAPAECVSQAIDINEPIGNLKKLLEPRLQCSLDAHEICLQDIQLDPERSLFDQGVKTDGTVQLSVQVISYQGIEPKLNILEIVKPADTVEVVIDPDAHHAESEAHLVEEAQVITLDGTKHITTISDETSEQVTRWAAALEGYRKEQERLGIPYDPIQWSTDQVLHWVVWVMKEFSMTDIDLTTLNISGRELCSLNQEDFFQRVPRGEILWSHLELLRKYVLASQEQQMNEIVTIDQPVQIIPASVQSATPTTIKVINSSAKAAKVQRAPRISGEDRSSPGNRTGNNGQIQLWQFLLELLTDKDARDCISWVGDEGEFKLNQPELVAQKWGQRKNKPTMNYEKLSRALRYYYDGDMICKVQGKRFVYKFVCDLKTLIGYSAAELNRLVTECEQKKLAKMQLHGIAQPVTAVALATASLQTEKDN
# Procedure, shortened: as §1
# ELF1 = ELF1 (Homo sapiens, UniProt P32519 1-619)
# Sequence of ELF1 (P32519 whole entry): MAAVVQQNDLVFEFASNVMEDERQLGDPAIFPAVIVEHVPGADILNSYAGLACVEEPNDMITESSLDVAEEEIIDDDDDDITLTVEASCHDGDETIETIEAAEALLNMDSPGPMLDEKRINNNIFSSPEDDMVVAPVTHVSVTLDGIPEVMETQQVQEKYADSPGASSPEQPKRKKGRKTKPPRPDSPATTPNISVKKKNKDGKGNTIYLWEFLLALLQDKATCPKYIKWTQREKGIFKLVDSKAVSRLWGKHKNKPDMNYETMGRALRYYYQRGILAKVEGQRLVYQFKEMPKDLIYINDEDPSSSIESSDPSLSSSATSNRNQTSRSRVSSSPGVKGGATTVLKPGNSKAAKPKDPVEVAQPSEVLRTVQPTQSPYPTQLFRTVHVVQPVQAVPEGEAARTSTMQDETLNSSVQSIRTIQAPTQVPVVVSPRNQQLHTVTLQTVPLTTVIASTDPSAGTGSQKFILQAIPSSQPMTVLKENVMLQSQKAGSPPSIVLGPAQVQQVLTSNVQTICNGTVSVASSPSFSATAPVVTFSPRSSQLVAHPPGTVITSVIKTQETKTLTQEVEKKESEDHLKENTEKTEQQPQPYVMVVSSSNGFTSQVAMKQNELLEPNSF
# Procedure, shortened: as §1
# EHF = target: T4, EHF (Homo sapiens, UniProt Q9NZC4 1-300)
# T4 sequence: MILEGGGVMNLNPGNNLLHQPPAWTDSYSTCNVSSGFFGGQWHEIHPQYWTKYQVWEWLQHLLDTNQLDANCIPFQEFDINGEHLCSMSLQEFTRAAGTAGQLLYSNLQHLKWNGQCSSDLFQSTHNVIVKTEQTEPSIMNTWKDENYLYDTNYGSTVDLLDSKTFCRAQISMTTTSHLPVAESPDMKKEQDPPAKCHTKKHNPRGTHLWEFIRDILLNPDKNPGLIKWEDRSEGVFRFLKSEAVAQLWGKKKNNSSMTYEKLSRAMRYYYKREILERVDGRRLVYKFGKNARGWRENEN
# Procedure, shortened: as §1
# SPIB = SPIB (Homo sapiens, UniProt Q01892 1-262)
# Sequence of SPIB (Q01892 whole entry): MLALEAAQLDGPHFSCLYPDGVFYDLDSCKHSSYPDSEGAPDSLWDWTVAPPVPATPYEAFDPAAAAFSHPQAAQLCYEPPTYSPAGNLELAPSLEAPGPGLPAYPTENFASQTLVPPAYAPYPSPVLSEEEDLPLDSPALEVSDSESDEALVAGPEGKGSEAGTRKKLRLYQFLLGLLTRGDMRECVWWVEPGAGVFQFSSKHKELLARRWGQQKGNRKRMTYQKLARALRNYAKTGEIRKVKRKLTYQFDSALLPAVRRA
# Procedure, shortened: as §1
# ELK3 = target: T5, ELK3 (Homo sapiens, UniProt P41970 1-407)
# T5 sequence: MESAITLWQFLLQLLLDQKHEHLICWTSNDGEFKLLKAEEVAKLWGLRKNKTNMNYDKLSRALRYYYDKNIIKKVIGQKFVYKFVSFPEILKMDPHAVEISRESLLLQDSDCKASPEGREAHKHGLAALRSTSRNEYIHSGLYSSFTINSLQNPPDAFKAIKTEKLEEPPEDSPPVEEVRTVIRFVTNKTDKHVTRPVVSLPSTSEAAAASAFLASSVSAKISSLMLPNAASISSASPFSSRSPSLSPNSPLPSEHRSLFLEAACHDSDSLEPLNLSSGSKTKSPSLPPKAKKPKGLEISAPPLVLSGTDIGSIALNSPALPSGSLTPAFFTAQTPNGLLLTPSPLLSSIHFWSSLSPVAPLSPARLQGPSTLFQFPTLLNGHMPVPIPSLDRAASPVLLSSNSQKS
# Procedure, shortened: as §1
# SPIC = target: T6, SPIC (Homo sapiens, UniProt Q8N5J4 1-248)
# T6 sequence: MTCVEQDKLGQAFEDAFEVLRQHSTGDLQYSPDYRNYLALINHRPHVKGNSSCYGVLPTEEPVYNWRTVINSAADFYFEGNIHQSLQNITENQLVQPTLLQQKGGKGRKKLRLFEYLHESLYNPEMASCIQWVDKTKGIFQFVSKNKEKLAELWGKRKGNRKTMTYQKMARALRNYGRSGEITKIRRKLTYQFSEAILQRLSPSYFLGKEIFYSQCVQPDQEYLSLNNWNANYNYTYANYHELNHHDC
# Procedure, shortened: as §1
# ELF4 = ELF4 (Homo sapiens, UniProt Q99607 1-663)
# Sequence of ELF4 (Q99607 whole entry): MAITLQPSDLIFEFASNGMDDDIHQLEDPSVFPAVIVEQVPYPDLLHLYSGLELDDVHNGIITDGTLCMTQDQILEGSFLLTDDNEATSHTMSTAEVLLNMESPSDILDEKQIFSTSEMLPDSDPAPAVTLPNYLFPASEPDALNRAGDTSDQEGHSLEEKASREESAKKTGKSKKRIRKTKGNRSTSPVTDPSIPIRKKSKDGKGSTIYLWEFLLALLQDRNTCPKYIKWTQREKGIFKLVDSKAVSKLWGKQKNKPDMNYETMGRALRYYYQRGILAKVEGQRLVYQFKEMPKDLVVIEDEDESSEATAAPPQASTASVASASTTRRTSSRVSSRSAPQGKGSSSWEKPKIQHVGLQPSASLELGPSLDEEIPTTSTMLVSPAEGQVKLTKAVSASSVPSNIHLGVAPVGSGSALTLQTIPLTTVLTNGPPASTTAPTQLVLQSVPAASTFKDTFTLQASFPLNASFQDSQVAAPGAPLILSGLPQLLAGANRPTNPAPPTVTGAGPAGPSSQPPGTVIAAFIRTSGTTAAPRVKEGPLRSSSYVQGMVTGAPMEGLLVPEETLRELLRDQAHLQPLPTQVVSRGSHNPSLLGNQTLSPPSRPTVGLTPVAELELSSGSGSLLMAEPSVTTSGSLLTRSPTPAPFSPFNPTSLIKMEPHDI
# Procedure, shortened: as §1
sequence,measurement,setting,value
ACCCCT,binding signal,FLI1,"1.11 fold enrichment (6-mer frequency, TF over GST control)"
same,binding signal,ELK1,"1.07 fold enrichment (6-mer frequency, TF over GST control)"
same,binding signal,GABPA,"1.04 fold enrichment (6-mer frequency, TF over GST control)"
same,binding signal,ELF1,"1.16 fold enrichment (6-mer frequency, TF over GST control)"
same,binding signal,EHF,"1.09 fold enrichment (6-mer frequency, TF over GST control)"
same,binding signal,SPIB,"1.08 fold enrichment (6-mer frequency, TF over GST control)"
same,binding signal,ELK3,"1.08 fold enrichment (6-mer frequency, TF over GST control)"
same,binding signal,SPIC,"1.05 fold enrichment (6-mer frequency, TF over GST control)"
same,binding signal,ELF4,"1.09 fold enrichment (6-mer frequency, TF over GST control)"
